# PubChem BioAssay AID588855 (National Center for Advancing Translational Sciences (NCATS), 2011)
# Among all 410,000 compounds or so, about 5,000 (1.2%) were called active. Entries that show only a call come without a potency. Not shown: some 13% with an inconclusive outcome. Calls follow the shape of the dose curve; as a rule, active = well fitted inhibition curve with a large enough effect; inconclusive = small, poorly fitted or top-dose-only effect; inactive = no such curve, though single readings can be large or run the other way. The sample as a whole holds a higher share of actives than the screen did.
# Assay: qHTS for Inhibitors of TGF-b; also: nearly all actives have a fitted effect of over 65% in size
# Conditions: HepG2 CAGA-GFP TGF-b/SMAD3 reporter, GFP fluorescence, 18 h, TGF-beta stimulated, 500 pg/mL final; series mostly up to 46.1 µM
# Method in brief: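 HEPG2 CAGA-GFP reporter cells (1000/well, DMEM with 1% FBS) received compounds, then recombinant TGF-beta at 500 pg/mL final for 18 hours at 37 degrees C. Per-cell GFP summed per well was normalised to unstimulated and stimulated DMSO controls before curve fitting.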
# Potency is read from the fitted curve at half-maximal effect.
row,Structure (SMILES),Potency
1,Cc1onc(-c2c(F)cccc2Cl)c1C(=O)N(C)CC(=O)Nc1cccc(F)c1,inactive
2,O=C(NC1CCN(Cc2ccccc2)CC1)c1cc(Br)c(Br)[nH]1,inactive
3,Cc1ccc(C(=O)/C=C/Nc2ccc(S(=O)(=O)Nc3onc(C)c3C)cc2)cc1,inactive
4,O=C1CC(c2ccccc2)CC2=C1C(c1ccco1)n1nc(C(F)(F)F)nc1N2 (configuration not stated),inactive
5,Cc1ccc(CN2CC(N3CCC(Cc4ccccc4)CC3)CS2(=O)=O)cc1 (configuration not stated),14.1 µM (active)
6,Cc1cccc(N2CCN(C(=O)c3cnc(N4CCCC4)nc3C)CC2)c1C,inactive
7,Cc1cccc(-c2nnc(SC(C)C(=O)Nc3ccccc3)n2C)c1 (configuration not stated),inactive
8,CC(C)(C)c1ccc(C(=O)C[N+]2(C)CCCc3ccccc32)cc1 (configuration not stated),inactive
9,Cc1nn(Cc2ccc(Cl)cc2)c(Cl)c1/C=N/NC(=O)CNc1ccccc1F,inactive
10,CCOC(=O)Cn1c(=O)n(C2CCCCC2)c2nc(-c3cccc(OC)c3)nc(C(N)=O)c21,inactive
11,CCOC(=O)c1c(NC(=O)c2ccc(S(=O)(=O)N(CC)CC)cc2)sc2c1CCCCC2,inactive
12,COC(=O)c1sc(-c2ccc(C(C)(C)C)cc2)cc1NC(=O)/C=C/C(=O)O,8.91 µM (active)
13,O=CNc1cc(-c2ccc(C(=O)N3CCOCC3)cc2)cn2c(-c3ccc(F)cc3)cnc12,inactive
14,CCCCNC(=O)Cn1c(SCc2cccc(Cl)c2)nc2ccncc21,inactive
15,Cc1ccccc1C(=O)Nc1nnc(S(=O)(=O)N(C)c2ccc(Cl)cc2)s1,8.91 µM (active)
16,Cc1onc(-c2c(F)cccc2Cl)c1C(=O)Nc1cccc(S(=O)(=O)N2CCCCC2)c1,inactive
17,COc1ccccc1N1CCN(/N=C\C(Br)=C\c2ccccc2)CC1,inactive
18,CCN(c1ncnc2c1cnn2-c1ccc(C)cc1)C1CCCCC1,inactive
19,CC(C)N1CCC(=NNc2ccc([N+](=O)[O-])cc2S(=O)(=O)N2CCOCC2)CC1,11.2 µM (active)
20,Fc1ccc(-c2ccc(NCCN3CCOCC3)nn2)cc1,inactive
21,CCOC(=O)c1c(S(=O)(=O)N2CCCC(C(=O)NCc3cccc(C)c3)C2)c(C)n(C)c1C (configuration not stated),inactive
22,CCCCN1C(=O)C(C)=C(C)C1OCCc1ccc(OC)c(OC)c1 (configuration not stated),inactive
23,Cc1ccc(-n2c(SCC(=O)N/N=C/C=C/c3ccccc3[N+](=O)[O-])nc3ccccc3c2=O)cc1,inactive
24,Fc1cccc(Cc2c(-c3ccc(Cl)cc3)nc3ccc(Cl)cn23)c1,inactive
25,Cc1ccc(NC(=O)CSc2cccc3cccnc23)c(C)c1,14.1 µM (active)

row,Structure (SMILES),Potency
1,CC(C)OCC(O)CN1CCN(C(c2ccccc2)c2ccccc2)CC1 (configuration not stated),inactive
2,Cc1ccc2nc(-c3ccc(O)cc3)c(Nc3ccc4c(c3)OCO4)n2c1,inactive
3,C#CCOc1ccc(C2CC(=O)Nc3c2c(C)nn3-c2nc(C)cc(C)n2)cc1 (configuration not stated),inactive
4,Cc1ccc(NC(=O)CN2C(=O)CC(C)Sc3ccccc32)c(C)c1 (configuration not stated),inactive
5,O=C(OCC(=O)N1CCN(C(=O)c2ccco2)CC1)c1c(Cl)cccc1Cl,inactive
6,CCOc1cc(C(=O)Nc2nnc3n2CCS3)cc(OCC)c1OCC,inactive
7,O=C1C[C@@H](c2ccc3ccccc3c2)N1S(=O)(=O)c1ccccc1[N+](=O)[O-],inactive
8,Brc1ccc(C2=CC(c3ccco3)n3ncnc3N2)cc1 (configuration not stated),inactive
9,COc1ccccc1Cc1c(-c2ccc(Cl)cc2)nc2ccc(Cl)cn12,inactive
10,O=S(=O)(NCc1ccccn1)c1ccc(Br)s1,inactive
11,COc1ccc(CCNC(=O)CCCCn2c(=O)c3ccccc3n(Cc3ccccc3)c2=O)cc1OC,inactive
12,CNC(=O)C[C@H]1C(=O)N(c2ccc(OC)cc2)C[C@@H]1Cc1ccccc1,inactive
13,CCc1nccn1S(=O)(=O)c1cc(Br)ccc1Br,inactive
14,Cc1ccc(OCCOc2cccc(/C=N/NC(N)=O)c2)cc1,inactive
15,CN(Cc1ccccc1)S(=O)(=O)c1nnc(NC(=O)c2ccccc2F)s1,inactive
16,N#Cc1ccc[n+](CC(=O)c2ccc(O)c(O)c2)c1,inactive
17,COc1ccc(SCc2cc(=O)c3ccc(C)c(C)c3[nH]2)cc1,inactive
18,CCOc1ccc(-c2nonc2NC(=O)c2oc3ccc(C)cc3c2C)cc1OCC,inactive
19,COc1ccc(OCCn2cc(C(=O)C3CCCCC3)c3ccccc32)cc1,inactive
20,Cc1cccc(NS(=O)(=O)c2ccc(-c3cnc(C4CC4)o3)cc2)c1,11.2 µM (active)
21,CCOc1cccc(NC(=O)c2ccc(F)c(S(=O)(=O)N(CC)c3cccc(C)c3)c2)c1,inactive
22,Brc1ccc2nc(-c3ccccc3)c(Cc3ccccc3)n2c1,12.6 µM (active)
23,CCOc1ccc(C(NC(=O)c2cc(OC)c(OC)c(OC)c2)c2cc(Cl)c3cccnc3c2O)cc1 (configuration not stated),inactive
24,COc1cc(C(=O)N2CCN(c3ccc(Nc4ccc(C)cc4)nn3)CC2)cc(OC)c1OC,inactive
25,O=C(Nc1ccc2ccccc2c1[N+](=O)[O-])c1ccccc1,inactive

row,Structure (SMILES),Potency
1,CC(=O)c1ccc2c(c1)c1ccccc1n2CC(C)C,7.08 µM (active)
2,CCOc1ccc(NC(=O)c2cnn(-c3ccccc3)c2-n2cccc2)cc1,inactive
3,Cc1cc(C)cc(NC(=O)CCCc2nc(-c3ccccc3Cl)no2)c1,inactive
4,O=C(NNc1ccccc1Cl)C(O)(c1cccc(C(F)(F)F)c1)c1cccc(C(F)(F)F)c1,15.8 µM (active)
5,C=CS(=O)c1sc(Cl)c(N2CCOCC2)c1[N+](=O)[O-] (configuration not stated),11.2 µM (active)
6,Cc1nc(N=C(N)N)nc2c(C)cccc12,11.2 µM (active)
7,COc1cccc(CNc2nc(NCc3ccccc3OC)nc3ccsc23)c1,10 µM (active)
8,COc1ccccc1NC(=O)c1oc2ccccc2c1NC(=O)C(C)C,inactive
9,CC(=O)/C(=N\Nc1ccc(Cl)cc1Cl)Sc1cccc2cccnc12,2.82 µM (active)
10,CC1=C(C(=O)N2CCOCC2)CC(CC(=O)NCCN2CCOCC2)C(=O)N1CCC1=CCCCC1 (configuration not stated),inactive
11,CC1CC2=C(CC1/C=N/NC(N)=S)C(C)(C)CCC2 (configuration not stated),10 µM (active)
12,Cc1ccc(N2CC(C(=O)Nc3ccc(N(C)C)cc3)CC2=O)cc1Cl (configuration not stated),inactive
13,CCc1ccc(S(=O)(=O)Nc2cc3c(C(=O)OCc4ccccc4)c(C)oc3c3ccccc23)cc1,inactive
14,Cc1cc(C)n(-c2nc(C(F)(F)F)nc3ccccc23)n1,inactive
15,O=C(CN1C(=O)COc2ccc(S(=O)(=O)N3CCOCC3)cc21)N1CCN(c2cccc(Cl)c2)CC1,inactive
16,CC(=O)c1ccc(N2CCN(C3C(=O)c4ccccc4N3C(C)=O)CC2)cc1 (configuration not stated),inactive
17,COc1cccc(-c2cc(C(=O)Nc3ccc(C)cc3)[nH]n2)c1,inactive
18,OCCNc1nc(Nc2ccc(Cl)c(Cl)c2)nc2ccccc12,11.2 µM (active)
19,Oc1ccc(CNc2ccccc2O)cc1,12.6 µM (active)
20,COc1ccc(C2NC(=O)N(C)C3=C2C(=O)N(c2ccc(C(=O)O)cc2)C3)cc1 (configuration not stated),inactive
21,Cc1csc(NCC(=O)c2c[nH]c3ccccc23)n1,inactive
22,CN(C)C(CNC(=O)c1cc2ccccc2o1)c1ccccc1 (configuration not stated),inactive
23,COc1ccc(Cn2c(=O)c3oc4ccccc4c3n(CC(=O)Nc3ccc(F)cc3F)c2=O)cc1,inactive
24,Cc1nn(CC(=O)N2CCN(c3cccc(C(F)(F)F)c3)CC2)c(=O)c2cc3sccc3n12,inactive
25,Cc1nc2c(OCc3cccc(Cl)c3)cccn2c1N(C)CC1CC1,inactive

row,Structure (SMILES),Potency
1,Clc1ccc(Nc2nc(-c3cccs3)cs2)nc1,11.2 µM (active)
2,Cc1ccc(S(=O)(=O)/N=S(\C)C(C)C)cc1 (configuration not stated),inactive
3,COc1ccccc1-c1cc(C(F)(F)F)nc(S(=O)(=O)CCCC(=O)Nc2ccc(F)cc2F)n1,3.98 µM (active)
4,O=C(CCn1ccc2cc(S(=O)(=O)N3CCCC3)ccc21)NCc1cccc(Cl)c1,inactive
5,Cc1ccc(NC(=O)C(Cc2ccccc2)NS(=O)(=O)c2ccc3c(c2)oc(=O)n3C)cc1C (configuration not stated),inactive
6,Cc1ccc(-c2nnc3ccc(SCC(N)=O)nn23)cc1,inactive
7,CC(=O)c1ccc(NS(=O)(=O)c2ccc(-c3cc(C)no3)s2)cc1,inactive
8,Cc1onc(C(=O)NN)c1C(=O)N1CCN(C(c2ccccc2)c2ccccc2)CC1,inactive
9,Cc1cc(C)c(/C=C/c2onc(C)c2S(=O)(=O)N2CCC(C(=O)Nc3ccc(Cl)cc3C)CC2)c(C)c1,inactive
10,CN(NC(=O)c1ccccc1F)c1nc(C(F)(F)F)nc2ccccc12,inactive
11,Cn1nnc2c(N3CCN(c4ccccc4)CC3)ncnc21,inactive
12,C=CC[n+]1c(-c2ccc(C)cc2)csc1NNC(=O)Nc1ccccc1,11.2 µM (active)
13,COc1ccc(OC)c(NC(=O)/C=C/c2ccc(C)o2)c1,inactive
14,Cn1c(=O)c2sccc2n2c(CCC(=O)NCc3ccccc3Cl)nnc12,inactive
15,CCc1nn(CC(=O)Nc2cc(C)cc(C)c2)c(=O)c2cc3sccc3n12,inactive
16,COc1cc2nc(NCC(C)c3ccccc3)n3nc(-c4ccccc4)nc3c2cc1OC (configuration not stated),inactive
17,CCN(CC)S(=O)(=O)c1cc(C(=O)Nc2cc(S(=O)(=O)N3CCOCC3)ccc2N2CCCC2)ccc1F,inactive
18,O=C(Nc1cccc(NC(=O)c2ccccc2[N+](=O)[O-])c1)c1ccccc1Cl,inactive
19,S=C(NCc1ccc(Cl)cc1)NC12CC3CC(CC(C3)C1)C2,11.2 µM (active)
20,O=C1CSC2(C(=O)N(Cc3ccccc3)c3ccccc32)N1c1cccc(F)c1 (configuration not stated),inactive
21,O=C(Cn1c(NCCO)nc2ccccc21)c1ccc(Cl)cc1Cl,inactive
22,CCc1cc2c(cc3c(=O)n(CC(=O)NCCc4ccc(OC)c(OC)c4)ncn32)s1,inactive
